High-throughput results (PubChem)
KKLEB cytotox – cytotoxicity in KKLEB CF airway cells, primary screen, cytotoxicity control for CF NF-kB inhibitor project, cell-based, uHTS, fluorescence assay plates | KKLEB CF airway cells viability, ATPlite luminescence, overnight; stronger effect = lower value; cells stimulated with P. aeruginosa culture filtrate | activity change (cytotoxicity), % at 5 µM | hit rate 0.36% among 360,000 | AID 602141, 2011;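 active = corrected activity change at or below -50% at 5 µM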
EBV LMP1 NFkB – EBV LMP1-driven NF-kappaB luciferase reporter inhibitors, primary screen, cell-based, luminescence, single point | LMP1-induced NF-kappaB luciferase reporter cells | inhibition, % at 12.5 µM | hit rate 0.69% among 350,000; in the data active = inhibition above about 41%
Shn3 3UTR inh – reduction of Shn3 3'UTR firefly luciferase signal, primary screen, Schnurri-3 inhibitor project, cell-based, Clone20 osteoblasts, set 2; AID 588674, 2011; Clone20 osteoblast Shn3 3'UTR firefly luciferase, 24 h; inhibition, % at 12.5 µM; hit rate 0.52% among 360,000;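 active = mean inhibition of at least 75% with every replicate also reaching 75%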
CF NFkB block – inhibitors of PAF-induced NF-kB signaling, primary screen, cell-based, GFP fluorescence, uHTS. hit rate 0.86% among 360,000. inhibition, % at 5 µM. KKLEB NF-kB-GFP reporter, GFP fluorescence overnight;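 active = at least 50% inhibition at 5 µM, scaled per plate between neutral and stimulator controls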;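 also: PAF is a Pseudomonas aeruginosa culture filtrate used as stimulus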
HIF-2a inh – HIF-2a reporter inhibitors, primary screen, luminescence, 786-0 RCC cells; inhibition, % at 18.8 µM; AID 624352, 2012; hit rate 0.72% among 360,000; 786-0 RCC cells HIF-2a reporter, luciferase luminescence, overnight;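 active = inhibition of the luminescence signal of 40% or more relative to plate controls, in a single-dose primary screen at 18.75 µM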
Peg3 prom inh – Peg3 promoter-driven luciferase inhibitors, primary screen, cell-based, HeLa, luciferase luminescence | AID 588405, 2011 | inhibition, % at 20 µM | hit rate 1.7% among 360,000 | HeLa PEG-Prom luciferase reporter, overnight;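 active = inhibition of at least 50% at 20 µM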
Each line names hits and unclear results; the compound was inactive in the other large screens. In the library only some 2.9% were active in any assay of this set; here they are far more common.

COc1ccc(CNCCC(c2ccc(F)cc2)c2ccc(OC)cc2)cc1 (centres undefined)	Peg3 prom inh 76
CC(C)Cc1ccc(C(C)NC(=O)Cc2ccc(S(=O)(=O)N3CCOCC3)s2)cc1 (centres undefined)	none
COc1cc2c(cc1NC(=O)CN(C)Cc1cccc(OC)c1OC)oc1ccccc12	none
CC(C)(C)c1ccccc1NC(=O)Nc1nc(C(N)c2ccccc2)cs1 (centres undefined)	none (no result: EBV LMP1 NFkB)
Cc1ccc2c(c1)C=CC(C)(C)S2(=O)=O	none
CCOC(=O)c1sc(NC(=O)Nc2ccccc2)cc1C	KKLEB cytotox -51
C=CCN1CC2(c3ccccc3)CN(CC=C)CC(c3ccccc3)(C1)C2=O	none
COc1ccc(Nc2c3c(nc4ccccc24)CCC3)c(OC)c1	none
C/C(=N\Nc1ccc(C(F)(F)F)cc1[N+](=O)[O-])C(C)C	EBV LMP1 NFkB 66
COCCN(C(=O)CCC(=O)Nc1cc(C)on1)C(C(=O)NC1CCCC1)c1ccccc1C (centres undefined)	none
COc1ccc(CN2C(=O)/C(=C/c3ccncc3)SC2=S)cc1	HIF-2a inh 43, Peg3 prom inh 67
CC(C)C[C@H]1CNC(=S)N1C[C@H]1CCCN1C[C@H](Cc1ccc(O)cc1)N1C[C@H](Cc2ccc(O)cc2)N(CC2CCCCCC2)C1=S	KKLEB cytotox -59, CF NFkB block 71, Peg3 prom inh 101 (no result: EBV LMP1 NFkB)
Cn1c(=O)c2c(SCC(N)=O)nc(CC(C)(C)C)nc2n(C)c1=O	none
CCc1cccc(N(C(=O)c2csnn2)C(C(=O)NC2CCCCC2)c2cccnc2)c1 (centres undefined)	none
O=S(=O)(NCC1CN(S(=O)(=O)c2c(F)cccc2F)C1)c1ccc2c(c1)OCCO2	none
COc1ccc(CNCC(O)(c2ccccc2)c2ccc(F)cc2)cc1 (centres undefined)	none
COCCSc1ccccc1C(=O)Nc1ccc(S(=O)(=O)N2CCOCC2)cc1	none
C#CCOCCOCCOCCNc1nc(N2CCN(C(=O)CCCCCCCCCCNC(=O)[C@H](CCCCN)n3cc(C[C@@H](C)CC)nn3)CC2)nc(N2CCN(C(=O)CCCCCCCCCCNC(=O)[C@@H]([C@H](C)O)n3cc(C)nn3)CC2)n1	Shn3 3UTR inh 96, HIF-2a inh 63, Peg3 prom inh 98
O=c1[nH]c(/C(Cl)=C/c2cc(Cl)ccc2O)nc2cc(Cl)ccc12	KKLEB cytotox -53
CS(=O)(=O)N(CC(=O)N1CCCC1)c1cccc(F)c1	none
COCC1CCN(C(=O)c2cc(COc3ccc4ncccc4c3)on2)CC1	Shn3 3UTR inh 86
CC(N)c1csc(NC(=O)Nc2cccc(C(F)(F)F)c2)n1 (centres undefined)	Peg3 prom inh 78 (no result: EBV LMP1 NFkB)
CCN(CC)C(=S)SSC(=S)N(CC)CC	Peg3 prom inh 68
CCOC(=O)C(Cc1ccc(O)cc1)NC(=O)c1cc2c(cn1)[nH]c1ccccc12 (centres undefined)	none (no result: KKLEB cytotox, EBV LMP1 NFkB, Shn3 3UTR inh, CF NFkB block, Peg3 prom inh)
Nc1ccc(Oc2cccc(Oc3ccc(N)cc3)c2)cc1	HIF-2a inh 90
Cc1ccc(C(=O)Nc2cccc(C(=O)NCc3ccccc3)c2)o1	none
O=c1cc(S(=O)(=O)Cc2ccccc2)[nH]c(=O)[nH]1	none
O=C(CCl)N1c2ccccc2Sc2c1ccc1ccccc21	Peg3 prom inh 58
CCn1c2ccccc2nc2cc3c(cc21)c(Cl)c(=O)c1ccccc13	CF NFkB block 81, HIF-2a inh 54, Peg3 prom inh 62
C#CCNC(=O)C[C@@H]1C[C@@]2(C(=O)OC)CC(C)(C)CC=C2N(CCc2ccc(OC)c(OC)c2)C1=O	none (no result: KKLEB cytotox, EBV LMP1 NFkB, Shn3 3UTR inh, CF NFkB block, Peg3 prom inh)
CN(Cc1cccs1)C(=O)CNC(=O)c1ccco1	none
NS(=O)(=O)c1cccc(NC(=O)Nc2ccccc2)c1	none
COCCN=C1N[C@@H](c2ccccc2)C(C(=O)OC)=C(C)N1Cc1ccccc1	none
CC(=O)c1ccc(N2CCN(c3ccnc4cc(Cl)ccc34)CC2)cc1	EBV LMP1 NFkB 47
COc1ccc(C2=Nn3c(nnc3-c3ccccc3Cl)SC2)cc1OCC1CC1	none
COCCn1c(=S)[nH]c2cc(C(=O)NC3CCCCC3C)ccc2c1=O (centres undefined)	none
CCN1/C(=C/c2cccc[n+]2C)Sc2ccc(OC)cc21	none
COc1ccc(-c2nc(CN3CCC(C(=O)N4CCOCC4)CC3)c(C)o2)cc1C	EBV LMP1 NFkB 65.8
NC(=O)CNC(=O)c1ccc(Cl)cc1	none
CC(C)(C)c1ccc(C2CC2C(=O)N/N=C\c2ccc[nH]2)cc1 (centres undefined)	Shn3 3UTR inh 95, CF NFkB block 58
Cc1ccc(/C=N/NC(=O)c2cc(-c3ccccc3)nc3ccccc23)o1	EBV LMP1 NFkB 53.7
CN(C)CCNC(=O)c1ccc(Sc2ccc(Br)cc2)c([N+](=O)[O-])c1	Peg3 prom inh 94
COc1cc2c(-c3ccc(O)cc3)nc3c(c(C)nn3-c3ccccc3)c2cc1OC	Peg3 prom inh 77
CC1=C(C(=O)Nc2ccc(C)cc2C)C(c2cccc([N+](=O)[O-])c2)n2nc(C(=O)OC(C)C)nc2N1 (centres undefined)	Peg3 prom inh 81
COc1ccc(NC(=O)C2(C)CCN2C2Cc3ccccc3C2)cc1OC (centres undefined)	none (no result: EBV LMP1 NFkB)
CCOC(=O)C1CCN(C(=S)NC2CC3C=CC2C3)CC1 (centres undefined)	none
CCOC(=O)N1CCN(C(=O)c2ccc3c(c2)NC(=O)/C(=C\c2ccc(OC)c(OC)c2)S3)CC1	none
COc1ccccc1N(CC(=O)NCCSCc1cccc(C)c1)S(=O)(=O)c1ccccc1	Peg3 prom inh 60.8
CCN(CC)CCNC(=O)c1cc(-c2ccc(Br)s2)nc2ccccc12	Peg3 prom inh 101
Cn1c(/C=C/c2ccccc2)nc2ccccc21	EBV LMP1 NFkB 47
COc1ccccc1N(C)S(=O)(=O)c1ccc(C(=O)Nc2nccs2)cc1	KKLEB cytotox -50
O=C(CSc1ccccc1)Nc1ccc(-c2nc3ccccc3[nH]2)cc1	none
CCc1noc(C)c1C(=O)N(C)CC(=O)Nc1cccc(OC)c1	EBV LMP1 NFkB 68
COc1ccc(Cl)cc1C(=O)NCCN(C)C	none
COc1ccccc1/C=C1/C(=O)N(c2ccccc2)N=C1C	HIF-2a inh 45
COc1cccc(CN(C)C(=O)CN2C(=O)NC(c3ccccc3)(c3ccccc3)C2=O)c1	none
